Measured values from PubChem BioAssay (NCI).
This is part of a sample that, as a whole, favours compounds with a hit. Of some 79,000 tested, about 15% had one in any assay. Cut-off read from the data, not from the text of the source: active = growth inhibition above about 70%; inactive = the rest. *1 amine or outer side, *2 acyl side, *3 side chain or, on linkers, in order; H or OH if unused. Where a SMILES comes first, the peptide text is derived from it. [ ]: non-standard residue; d: D form. X12 = NC(N)=NCC(O)CC(N[*:1])C(=O)[*:2]; Orn = NCCC[CH](N)C(=O)O

Key:
[1] = NCI Yeast Anticancer Drug Screen. Data for the rad50 strain (AID 155);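 note: 0% = growth of vehicle-only cultures of the same strain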; details: S. cerevisiae rad50 strain growth inhibition; at 50.0 µM; stronger effect = higher value
How it was run: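 Vehicle-treated cultures provide the reference for the growth inhibition reported for compound-exposed, repair-deficient yeast.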

[2] = NCI Yeast Anticancer Drug Screen. Data for the mec2-1 strain (AID 157); details: S. cerevisiae mec2-1 strain, at 50.0 µM, stronger effect = higher value
How it was run: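 Mutant yeast (mec2-1) grown with compound; growth inhibition relative to vehicle control reported.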

[3] = NCI Yeast Anticancer Drug Screen. Data for the sgs1 mgt1 strain (AID 161);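 note: 0% = growth of cultures given vehicle only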; details: S. cerevisiae sgs1 mgt1 strain, at 50.0 µM, stronger effect = higher value
How it was run: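 This yeast growth screen uses a strain with defined DNA-repair lesions; compound-treated growth is compared with vehicle-treated growth.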

[4] = NCI Yeast Anticancer Drug Screen. Data for the cln2 rad14 strain (AID 165);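 note: 0% = growth equal to vehicle treated cultures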; details: S. cerevisiae cln2 rad14 strain, at 50.0 µM, stronger effect = higher value
How it was run: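 Readout is yeast growth inhibition versus vehicle-treated controls, using a strain with cln2 and rad14 alterations exposed to compound.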

[5] = NCI Yeast Anticancer Drug Screen. Data for the bub3 strain (AID 167); details: S. cerevisiae bub3 mutant strain, at 50.0 µM, stronger effect = higher value
How it was run: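 Mutant yeast screening strain plus compound; vehicle-treated cultures serve as the 0% inhibition reference.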

[6] = NCI Yeast Anticancer Drug Screen. Data for the mlh1 rad18 strain (AID 175); details: S. cerevisiae mlh1 rad18 strain growth inhibition; at 50.0 µM; stronger effect = higher value
How it was run: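 Genetically defined yeast (DNA repair-deficient) exposed to compounds; growth inhibition determined relative to vehicle.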

Measured: growth inhibition

Cn1c([N+](=O)[O-])cnc1COc1ccc(NC(=O)CN2CCOCC2)cc1
inactive: [1] 27% | [2] 1.05% | [3] 19.9% | [4] 33.2% | [5] 10.3% | [6] 18.2%

CCCCCCCCCC1CC(=O)OC23CCCC(=O)C12O3 (stereo unspecified)
inactive: [1] -10.8% | [2] -32% | [3] 9.2% | [4] 15.8% | [5] -8% | [6] -17.6%

S=C(Nc1c2c(nc3ccccc13)CCCC2)Nc1c2c(nc3ccccc13)CCCC2
inactive: [1] -14.9% | [2] 9.55% | [3] -0.3% | [4] 9.8% | [5] -17.9% | [6] 12%

COC(C)CCOC(=O)c1cccc(C)c1 (stereo unspecified)
inactive: [1] 9% | [2] -6.8% | [3] 3.8% | [4] -24% | [5] 24.8% | [6] 1.9%

COc1cc2c(cc1OC)C(CS(C)=O)Cc1cc(OC)c(OC)cc1N(C)CCC2 (stereo unspecified)
inactive: [1] 10.5% | [2] 19.4% | [3] 14.2% | [4] 10.6% | [5] -1.55% | [6] 29.9%

CCCc1ccc(N=Nc2ccc(C(=O)O)cc2)cc1
inactive: [1] -1.25% | [2] -3.4% | [3] -2.9% | [4] -11.9% | [5] -11.9% | [6] 0.7%

C=CCOC(=O)NCC(=O)NC(C)C(N)=O (stereo unspecified)
inactive: [1] -22.7% | [2] -14.2% | [3] -19.1% | [4] 2.55% | [5] -5.5% | [6] 4.25%

CCCCCCCCCCCCCCCCCCNC(=S)N(C)C
inactive: [1] 18.8% | [2] 0.2% | [3] 8.1% | [4] 1.25% | [5] 38.6% | [6] 5.05%

CCOC(=O)C(Cc1c[nH]c2ccccc12)NC(=O)C1(O)C(O)C2(CC)C=CCN3CCC4(c5cc(C6(C(=O)OC)CC7CC(CC)CN(CCc8c6[nH]c6ccccc86)C7)c(OC)cc5N(C)C14)C32 (stereo unspecified)
inactive: [1] 20.8% | [2] 20.2% | [3] 7.75% | [4] 32.4% | [5] 17% | [6] 6.2%

CC(O)C(NC(=O)C(CCCN)NC(=O)C(CC(O)CN=C(N)N)NC(=O)C(N)CCCN=C(N)N)C(=O)NC(CCCN)C(=O)NC(CC(O)CN=C(N)N)C(=O)NC(Cc1ccc(O)cc1)C(=O)O (stereo unspecified) (H-R[X12][Orn]T[Orn][X12]Y-OH; configuration not given here)
inactive: [1] -0.15% | [2] -19.4% | [3] -4.1% | [4] 15.1% | [5] -15.2% | [6] 2.45%

O=C1/C(=C/c2cccc3ccccc23)CCc2ccc([N+](=O)[O-])cc21
inactive: [1] -34.5% | [2] -23.6% | [3] -49.9% | [4] -23.9% | [5] 20.1% | [6] -15.6%

O=C(O)C(Br)Cc1cccc([N+](=O)[O-])c1 (stereo unspecified)
inactive: [1] 9.4% | [2] -9.35% | [3] 10.6% | [4] -5.65% | [5] 3.45% | [6] 17.7%

CCCCCOC(=O)c1cccc(C)c1
inactive: [1] 3.7% | [2] 10.5% | [3] -5.2% | [4] -4.7% | [5] -1.65% | [6] 2.5%

CCOC(=O)/C=C\C(=O)O.[Mn]
inactive: [1] -16.2% | [2] -21.4% | [3] -7.65% | [4] -22.9% | [5] -31% | [6] -33.5%

CC(=O)NC(c1ccccc1)c1c(O)ccc2ccccc12 (stereo unspecified)
inactive: [1] 26.6% | [2] -2.8% | [3] 10.8% | [4] -33.2% | [5] -2.5% | [6] -5.25%

CCOC(OCC)c1ccccc1OC
inactive: [1] 1.85% | [2] 1.05% | [3] 4.95% | [4] -15.1% | [5] 3.6% | [6] -1.1%

OCCN(/N=C\c1ccc2ccccc2c1)C1=NCCN1
inactive: [1] 15.3% | [2] 6.25% | [3] -22.1% | [4] -28.2% | [5] -2.5% | [6] 5.2%

OC(CC(O)(C(F)(F)F)C(F)(F)F)c1cccs1 (stereo unspecified)
inactive: [1] -1.95% | [2] 13.6% | [3] 4.6% | [4] 51.5% | [5] -5.45% | [6] 12.9%

O=C(NNC(=O)c1ccc(Cl)cc1Cl)c1ccc2ccccc2c1
inactive: [1] 9.4% | [2] -42% | [3] -14.4% | [4] 6% | [5] -0.1% | [6] -0.55%

O=C1C=C/C(=N/c2ccc(O)o2)c2ccccc21
inactive: [1] 36.8% | [2] 52.3% | [3] 20.1% | [4] 8.4% | [5] 17.8% | [6] 60%

CC(Cc1ccccc1)Nc1ncnc2c1ncn2C1OC(CO)CC1O (stereo unspecified)
inactive: [1] 7.5% | [2] 2.35% | [3] 12.6% | [4] 1.6% | [5] 2.3% | [6] -11.7%
